Assay results reported in publication PMC4336329 (PLoS ONE, 2015).
In all, about 310,000 compounds went through this assay and about 14,000 (4.5%) showed an effect of 50% or more. The effect is printed as a negative number. The full list was thinned out, with strong results kept by preference.

Target: human ether-à-go-go-related gene (hERG) potassium channel (human, UniProt Q12809)
Assay: primary screen, population patch clamp on CHO cells stably expressing hERG; higher = less effect of the substance
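Further: peak tail current of the secondary pulse compared with the same well before compound.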

Chain of human ether-à-go-go-related gene (hERG) potassium channel (Q12809 whole entry, looked up): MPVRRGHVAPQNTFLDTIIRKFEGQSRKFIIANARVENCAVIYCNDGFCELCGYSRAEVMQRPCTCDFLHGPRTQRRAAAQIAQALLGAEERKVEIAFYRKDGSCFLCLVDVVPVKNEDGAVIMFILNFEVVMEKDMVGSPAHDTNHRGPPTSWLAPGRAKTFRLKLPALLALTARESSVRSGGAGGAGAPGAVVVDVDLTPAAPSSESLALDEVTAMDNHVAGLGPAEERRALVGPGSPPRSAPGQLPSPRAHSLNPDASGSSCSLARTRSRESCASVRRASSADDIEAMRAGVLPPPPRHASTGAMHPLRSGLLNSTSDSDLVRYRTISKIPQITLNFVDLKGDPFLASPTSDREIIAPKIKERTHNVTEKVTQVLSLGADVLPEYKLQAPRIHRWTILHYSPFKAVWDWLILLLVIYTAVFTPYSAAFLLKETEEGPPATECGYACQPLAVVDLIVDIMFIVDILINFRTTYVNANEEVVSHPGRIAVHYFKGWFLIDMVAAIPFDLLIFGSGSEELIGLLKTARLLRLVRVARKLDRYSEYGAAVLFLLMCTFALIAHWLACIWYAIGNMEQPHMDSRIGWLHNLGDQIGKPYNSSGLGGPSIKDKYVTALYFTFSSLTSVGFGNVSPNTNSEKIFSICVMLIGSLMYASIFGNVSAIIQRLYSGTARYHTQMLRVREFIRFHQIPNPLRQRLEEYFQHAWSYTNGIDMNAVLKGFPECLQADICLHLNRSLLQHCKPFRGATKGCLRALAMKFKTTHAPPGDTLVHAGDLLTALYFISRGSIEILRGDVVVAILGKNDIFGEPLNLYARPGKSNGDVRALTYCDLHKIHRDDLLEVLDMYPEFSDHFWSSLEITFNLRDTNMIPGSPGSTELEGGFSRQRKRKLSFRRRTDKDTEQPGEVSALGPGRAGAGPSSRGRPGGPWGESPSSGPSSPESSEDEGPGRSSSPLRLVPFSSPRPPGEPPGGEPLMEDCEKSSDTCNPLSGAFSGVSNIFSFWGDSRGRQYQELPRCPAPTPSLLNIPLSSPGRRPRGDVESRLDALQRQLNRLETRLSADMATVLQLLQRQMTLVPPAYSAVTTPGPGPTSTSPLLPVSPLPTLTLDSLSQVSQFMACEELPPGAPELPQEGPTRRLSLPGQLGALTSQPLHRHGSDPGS

| Structure (SMILES) | hERG current change (%, negative = inhibition) at 10uM |
| --- | --- |
| O=C(Nc1ccnn1C1CCN(CCCC2CCCC2)CC1)c1ccccc1 | -73.1% |
| CN(CC(=O)Nc1cccc2ccccc12)C(=O)/C=C/c1cccs1 | -10.7% |
| CCn1c(=N)n(CC(=O)c2cccc(OC)c2)c2ccccc21 | -16.6% |
| CC(=O)Nc1ccc(NC(=O)C(C)Sc2n[nH]c(=O)n2Cc2ccccc2)cc1 (stereo not drawn) | 16% |
| CN(C)CCCN(Cc1cc2cc3c(cc2[nH]c1=O)OCO3)C(=S)Nc1ccccc1 | -36.6% |
| O=C(Oc1nsnc1N1CCOCC1)N1CCOCC1 | 15.3% |
| Cl.N=c1n(CCN2CCCCC2)c2ccccc2n1CC(O)COc1ccccc1 (stereo not drawn) | -68.2% |
| O=C(CSc1ncnc2c1cnn2-c1ccc(Cl)cc1)NCc1ccc2c(c1)OCO2 | 13.7% |
| COc1cc(NC(=O)COc2ccc(-n3ccnc3)cc2)cc(OC)c1 | -51.3% |
| CN(C)S(=O)(=O)Oc1ccc(Cl)cc1C(=O)Nc1ccc(F)cc1F | -3.01% |
| COCCn1c(SCC(=O)/C=C2\N(C)c3ccccc3C2(C)C)nnc1-c1ccncc1 | -37.4% |
| COc1ccc(CNC(=O)CCn2nc(C)c3c(C)n(-c4ccccc4)nc3c2=O)c(OC)c1 | 11.8% |
| C(=N\N(c1ccccc1)c1ccccc1)/c1ccc2c(c1)OCO2 | 4.28% |
| COc1cccc(-c2nc(CS(=O)(=O)CC(=O)Nc3cc(C)ccc3C)c(C)o2)c1 | 7.02% |
| O=C(NCC(=O)N1CCN(c2ccccc2)CC1)c1ccc(Br)o1 | -39.9% |
| COCCNc1ccc(-c2n[nH]c(=O)c3ccccc23)cc1[N+](=O)[O-] | 9.51% |
| Cl.c1ccc2c(NCC3CCCO3)nc(N3CCCCC3)nc2c1 (stereo not drawn) | -72.9% |
| COc1cc(CCC(=O)OCc2ccccc2C#N)cc(OC)c1OC | 7.42% |
| COc1ccccc1NS(=O)(=O)c1ccc(C(=O)NCC(c2ccccc2OC)N(C)C)cc1 (stereo not drawn) | -0.121% |
| COCCN(C(=O)COC(=O)c1cnc(C)cn1)c1c(N)n(Cc2ccccc2)c(=O)[nH]c1=O | -4.85% |

| Structure (SMILES) | hERG current change (%, negative = inhibition) at 10uM |
| --- | --- |
| COc1ccc(CNC(=O)CN(Cc2ccc(Cl)cc2)S(C)(=O)=O)cc1 | -45.4% |
| COc1ccc(CCNc2nc(=O)[nH]nc2C)cc1OC | 2.35% |
| CCc1ccc(-c2nc(CN3CCCC(C(=O)O)C3)c(C)o2)cc1 (stereo not drawn) | 14.2% |
| COc1ccc(/C=C/CN2CCC(n3nccc3NC(=O)C3CCCC3)CC2)cc1 | -88.6% |
| COc1ccc(NC(=O)CNC(=O)C2CCCCC2)cc1 | 18.1% |
| CC(=O)c1c(O)cc(=O)oc1-c1ccc(C)cc1 | 16.7% |
| CCN(CC)CCCN=Cc1c(O)n(-c2cccc(C)c2)c(=O)c2ccccc12 | -42.8% |
| Cn1c(=O)cc(SCC(=O)N2CCC3(CC2)OCCO3)c2ccccc21 | -1.64% |
| CC(=O)Nc1ccc(S(=O)(=O)N2CCC(c3nc4ccccc4[nH]3)CC2)cc1 | -18.4% |
| S=C(Nc1ccc(Cl)cc1Cl)NC1CCN(Cc2ccccc2)CC1 | -2.76% |
| CCc1cccc(OCCCn2ccnc2)c1.O=C(O)C(=O)O | -25.7% |
| COc1ccc(C(=O)Nc2ccc(N3CCCCCC3)cc2)cc1S(=O)(=O)N1CCOCC1 | -40.1% |
| COCCC(=O)N1CCCC(C(=O)c2ccc3c4c(cccc24)CC3)C1 (stereo not drawn) | -17.8% |
| CCn1cc(S(=O)(=O)Nc2nc3ccc(OC)cc3s2)cn1 | 19.7% |
| CC1CCc2c(sc(NC(=O)COC(=O)c3ccccc3NCc3ccco3)c2C#N)C1 (stereo not drawn) | 7.34% |
| Cc1ccc(NC(=O)c2ccc(NC(=O)C3CCCCC3C(=O)O)cc2)cc1 (stereo not drawn) | 14.4% |
| Cc1ccc(-c2ccc(S(=O)(=O)N3CC(C)OC(C)C3)cc2)cc1 (stereo not drawn) | 18.7% |
| Cc1cc(Br)c(NC(=O)COC(=O)CSc2nnc(-c3ccc(Cl)cc3)o2)c(Br)c1 | 1.39% |
| CCc1nnc(NS(=O)(=O)c2ccc(N=Cc3c(C)[nH]n(-c4ccc(Cl)cc4)c3=O)cc2)s1 | 17.7% |
